Several values for one entry are separate records, joined by “and”; a condition that tells them apart may be missing. Equal entries are not always repeated. Some structures have more than one record in an assay (separate samples or runs), and their calls can disagree. Activity calls are given as the source filed them. How the source made its calls: active means hit-call score of the fitted dose curve at least 0.9, where 1 is the maximum; inactive means score below 0.9.
What follows are compounds tested on Collagen III, COL3A1 (gene 1281) (assay: BSK_hDFCGF_CollagenIII: BioMAP Diversity Plus: hDFCGF Assay for Collagen III Biomarker Activity (AID 2283056)). Conditions: primary human foreskin fibroblasts; actives raise or lower the signal.
Procedure: BSK_hDFCGF is a cell-based, multiplexed-readout assay that uses foreskin fibroblast, a human skin primary cell, with measurements taken at 24 hours after chemical dosing in a 96-well plate.BSK_hDFCGF_CollagenIII is an assay component measured in the BSK_hDFCGF assay. It measures Collagen antibody related to regulation of gene expression using ELISA technology.Data from the assay component BSK_hDFCGF_CollagenIII was analyzed into 1 assay endpoint. This assay endpoint, BSK_hDFCGF_CollagenIII, was analyzed with bidirectional fitting relative to DMSO as the negative control and baseline of activity. Using a type of binding reporter, gain or loss-of-signal activity can be used to understand changes in the signaling as they relate to the gene COL3A1. Furthermore, this assay endpoint can be referred to as a primary readout, because this assay has produced multiple assay endpoints where this one serves a signaling function. To generalize the intended target to other relatable targets, this assay endpoint is annotated to the cell adhesion molecules intended target family, where the subfamily is collagen.
The levels of cell surface (or secreted, indicated by the prefix "s") biomarker endpoints were measured by ELISA. Overt cytotoxicity to cells in confluent adherent cultures (all systems other than the BT system) was assessed by measuring total protein levels using sulforhodamine B (SRB) staining in parallel cultures at the time of biomarker measurements, indicated as SRB endpoints. For proliferation assays for adherent cell types, individual cell types are cultured at sub-confluence and relative cell numbers quantified by SRB staining at time points optimized for each system (48 h: 3C and CASM3C systems; 72 h: BT and HDF3CGF systems; 96 h: SAg system). SRB was performed by staining cells with 0.1% SRB after fixation with 10% TCA and reading wells at 560 nm.Viability and proliferation of PBMC (T cells) was quantified by Alamar Blue reduction for the SAg and BT systems. For PBMC viability (referred to as PBMC Cytotoxicity within the assay endpoint names), cells were plated (75,000/well in a 96-well plate) and then chemical samples added for 1 h before addition of activators, SEB and TSST-1 (20 ng/mL final concentration each). Cells were incubated for 90 h. Then, Alamar Blue (20 uL/well) (Invitrogen, Cat DAL1100) was added for 6 h, and the plates were read with a fluorescence microplate reader at 546/580 nm (excitation/emission). For PBMC proliferation, cells were plated and activated as above but incubated for only 16 h prior to addition of Alamar Blue. Plates were read after 6 h.
For `C1CN(CCOCCN2CCOCC2)CCO1`, the outcome was “inactive”.
For `CN(C)c1ccc(C(c2ccccc2)c2ccc(N(C)C)cc2)cc1`, the AC50 was 10.7 µM (active).
For `CC(C)CC(=O)CC(C)CC(C)C` (stereo not drawn), the outcome was “inactive”.
With `CCCCCCCCCCCCCCCCCC[N+](C)(C)C` the outcome was “inactive”.
With `O=C(C(=O)c1ccccc1)c1ccccc1` the outcome was “inactive”.
For `COC(=O)/C=C\C(=O)OC`, the outcome was “inactive”.
In the case of `CC[N+](CC)(CC(=O)Nc1c(C)cccc1C)Cc1ccccc1`, the outcome is reported as “inactive”.
For `O=[N+]([O-])c1cc(S(=O)(=O)Nc2ccccc2)ccc1Nc1ccccc1`, the AC50 was 5.82 µM (active) and 5.34 µM (active).
`COc1ccccc1Oc1c(NS(=O)(=O)c2ccc(C(C)(C)C)cc2)nc(-c2ncccn2)nc1OCCO` was tested, and the AC50 was 3.9 µM (active) and 2.51 µM (active).
In the case of `COc1ccc(C(=O)c2ccccc2O)c(O)c1`, the AC50 is reported as 7.73 µM (active) and the outcome is reported as “inactive”.
`CC[N+](CC)(CC(=O)Nc1c(C)cccc1C)Cc1ccccc1` (tested in a mixture with another compound) was tested, and the outcome was “inactive”.
For `OC(C(F)(F)F)(C(F)(F)F)C(O)(C(F)(F)F)C(F)(F)F`, the AC50 was 41.9 µM (active) and 23.6 µM (active).
`CC(C)C1OCCN1CCOC(=O)NCCCCCCNC(=O)OCCN1CCOC1C(C)C` (stereo not drawn) was tested, and the outcome was “inactive”.
`COc1cc(CNC(=O)CCCC/C=C/C(C)C)ccc1O` was tested, and the outcome was “inactive”.
`CCC[Si](OC(C)=O)(OC(C)=O)OC(C)=O` was tested, and the outcome was “inactive”.
For `CCC(C)=NO`, the outcome was “inactive”.
`CCCCCCC(O)CCCCCCCCCCC(=O)OC` (stereo not drawn) was tested, and the outcome was “inactive”.
`CCCCC(CC)COC(=O)C=Cc1ccc(OC)cc1` (stereo not drawn) was tested, and the AC50 was 9.77 µM (active) and 7.79 µM (active).
`CN(C)CCC(c1ccc(Cl)cc1)c1ccccn1` (stereo not drawn) was tested, and the outcome was “inactive”.
For `Cc1cc(-n2nc3ccc(Cl)cc3n2)c(O)c(C(C)(C)C)c1`, the outcome was “inactive”.
For `CN(C)Cc1cc(C(C)(C)C)c(O)c(C(C)(C)C)c1`, the AC50 was 26.9 µM (active) and 20 µM (active).
`CCCCCCCCCC/C=C/C1CC(=O)OC1=O` (stereo not drawn) was tested, and the outcome was “inactive”.
With `CCCCCCCCCCC1CO1` (stereo not drawn) the AC50 was 20 µM (active).
In the case of `Cc1c(C(N)=O)cc([N+](=O)[O-])cc1[N+](=O)[O-]`, the outcome is reported as “inactive”.
`Sc1nc2ccccc2s1` was tested, and the outcome was “inactive”.
For `Cc1cccnc1`, the outcome was “inactive”.
With `Oc1cccc2ccccc12` the outcome was “inactive”.

Source: PubChem BioAssay (EPA / NIEHS)
